Results on 15 molecules are retold here after publication PMC5540273 (PLoS ONE, 2017).
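Also: KINOMEscan kinase panel screen.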

This assay concerns ULK1. The conditions noted are these: concentration: 1 μM, replicates: in singlicate; n = 1.
In the case of `O=C1NC(=O)C(c2ccccc2)=C1Nc1cccc(O)c1` [SB-390534], the “%Inh” value worked out at 0%.

With `COc1ccc(CNC(=O)NC2CCN(c3ccnc(Nc4ccc(F)cc4)n3)C2)cc1` (stereo not drawn) [GSK1379706], the “%Inh” value is listed as 0%.

As to `COc1cc2nccc(Nc3cccc(Oc4ccccc4)c3)c2cc1OC.Cl` [GW284543], the “%Inh” value is 6%.

For the molecule `Cc1nnc(-c2ccc(C)c(-c3ccc(C(=O)O)cc3)c2)o1` [GW608005], the “%Inh” value is reported as 8%.

Consider `Cc1cccc(-c2nc(Nc3ccc4c(cnn4C)c3)c3ccccc3n2)n1` [GW876731], for which the “%Inh” value turned out to be 8%.

Turning to `Cc1nc(N(C)[C@H]2CN(C(=O)CC#N)CC[C@H]2C)c2cc[nH]c2n1`, the “%Inh” value amounted to 0%.

`COc1cc(Nc2ccnc3ccc(C(F)(F)F)cc23)cc(OC)c1OC` [GW577382]: the “%Inh” value was 0%.

For the molecule `COc1cccc(-n2cnc3c(N)ncnc32)c1` [SKF-97416], the “%Inh” value was 45%.

In the case of `COc1ccc(-c2cc3c(C)nc(N)nc3n([C@H]3CC[C@H](OCCO)CC3)c2=O)cn1`, the “%Inh” value came to 0%.

On to `COc1cc2ncn(-c3cc(OCCCc4ccccc4)c(C(N)=O)s3)c2cc1OC` [GSK205189], for which the “%Inh” value was 2%.

Consider `CN1C(=O)C(Nc2ccccc2)=C(c2ccccc2)C1=O` [SB-300079], for which the “%Inh” value was determined as 6%.

Regarding `O=C(NCc1cccs1)c1cc(C(=O)c2c(Cl)cccc2Cl)c[nH]1` [GW823670], the “%Inh” value is reported as 0%.

With `CCCNC(=O)Nc1ccc(Oc2ncnc3ccn(C)c23)cc1`, the “%Inh” value turned out to be 14%.

`Nc1nccc2scc(-c3ccc4c(c3)CCN4C(=O)Cc3ccccc3)c12` [GSK2576924]: the “%Inh” value was 2%.

On to `CCC(=O)c1c(-c2ccccc2)c2cc(Cl)ccc2c(=O)n1Cc1cc(S(C)(=O)=O)n(CCC(C)(C)O)n1`, for which the “%Inh” value was 0%.
